# Experimental data reported in publication PMC7819943, “Rice protein-binding microarrays: a tool to detect cis-acting elements near promoter regions in rice”.
# Over roughly 39,000 sequences, “fluorescence intensity (a.u.)” has its median near 4,300; the highest 2% begin near 39,000. For the sample, the highest values were picked, then their nearest neighbours and some sequences at random.
# Target: T1, OsSMF1 (Oryza sativa, UniProt Q6ZLB0 1-436)
# T1 sequence: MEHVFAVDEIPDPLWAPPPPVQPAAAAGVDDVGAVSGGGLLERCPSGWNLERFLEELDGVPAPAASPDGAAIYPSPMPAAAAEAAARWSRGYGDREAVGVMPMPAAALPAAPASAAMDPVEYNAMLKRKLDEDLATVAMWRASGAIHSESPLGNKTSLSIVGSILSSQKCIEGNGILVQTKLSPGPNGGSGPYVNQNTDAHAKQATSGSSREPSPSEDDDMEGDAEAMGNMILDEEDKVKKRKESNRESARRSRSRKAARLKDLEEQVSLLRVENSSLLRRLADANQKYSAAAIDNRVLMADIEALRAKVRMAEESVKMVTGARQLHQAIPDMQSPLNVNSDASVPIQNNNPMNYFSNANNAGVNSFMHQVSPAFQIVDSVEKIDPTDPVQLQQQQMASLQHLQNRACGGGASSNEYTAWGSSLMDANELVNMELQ
# Experiment: protein-binding microarray (RPBM); PBS, 2% BSA, 51.3 ng/ul salmon testes DNA, 50 uM zinc acetate, 200 nM TF, 25 C, 1 h; high values mean tight binding
# Conditions: protein: recombinant; tags: N-terminal polyhistidine and DsRed monomer fusion (pET32a); chain copies: 2; label: CyDye5-dUTP incorporated in the synthesized complementary strand; 3' TTTTT single-stranded linker to array surface; dsDNA, one strand shown
# Procedure, shortened: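 The binding signal for each feature is its fluorescence intensity in arbitrary units. An Axon 4000B scanner was used to read a custom Agilent array that had been made double-stranded with Cy5-dUTP primer extension, blocked with 2% BSA, incubated at 25 °C for 1 h with 200 nM protein in PBS, 2% BSA, salmon testes DNA and 50 µM zinc acetate, and washed. The protein was an N-terminal polyhistidine–DsRed transcription factor fusion from E. coli BL21-CodonPlus, purified on Ni–NTA.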
row,Sequence,binding signal
1,TTTTCTATAAATTTAGTCAAATATAACAAAGTTTGATTAGCGGAGTCACCTAGTGCAG,42600 fluorescence intensity (a.u.)
2,AGCTCAGCTGTCACGGTGTCACCTGTCAGCGCCCACAACTCGGAGTCACCTAGTGCAG,6140 fluorescence intensity (a.u.)
3,GTCGTCTAGTAGTAGTAGCCTACCACCACCTCCCTCGGCGCGGAGTCACCTAGTGCAG,3230 fluorescence intensity (a.u.)
4,GGGTTCGATTCCCCGCACCTCCAATATAAAACGTTTTCTTCGGAGTCACCTAGTGCAG,3420 fluorescence intensity (a.u.)
5,CTGGATCGAATTGCCACGTAAGCGCCACGTCAGTGCCACACGGAGTCACCTAGTGCAG,20700 fluorescence intensity (a.u.)
6,TGCTGCTCTTGACACCACGTCGTTGCTGCCCTGCTTCCACCGGAGTCACCTAGTGCAG,3810 fluorescence intensity (a.u.)
7,TAGTTCTGAAGTCTGAAATCCTTGCGGTCCTTCACCGCCTCGGAGTCACCTAGTGCAG,55000 fluorescence intensity (a.u.)
8,CCGGATCTTCAGCAGAGTCGTGTCACCTGTTTTGATCGTTCGGAGTCACCTAGTGCAG,3890 fluorescence intensity (a.u.)
9,TAAGCGCCACATCAGTGCCACGTCGGATGAAGACCGAGTCCGGAGTCACCTAGTGCAG,25000 fluorescence intensity (a.u.)
10,CGTGCGGCGGATCGTGGTGGACGCGAGCGGCGGCGGCGACCGGAGTCACCTAGTGCAG,3440 fluorescence intensity (a.u.)
11,TTAGTGCATGCTGCTAACTAAATACACGTAGCTTGTTGATCGGAGTCACCTAGTGCAG,3310 fluorescence intensity (a.u.)
12,TATAAGCACAATGCAGCCTAGTTGTTGCCGTGACCTGAGTCGGAGTCACCTAGTGCAG,3180 fluorescence intensity (a.u.)
13,TATACAAGTCAGCTGCTGCTCGATCTTGTCATGAGAGCCCCGGAGTCACCTAGTGCAG,5140 fluorescence intensity (a.u.)
14,CTGCGGTTGCATTGCATGGAGATGGACCCTCAACCAGCTACGGAGTCACCTAGTGCAG,3700 fluorescence intensity (a.u.)
15,TGGGGCCCACATCCCGCACCACTCGGATTCGGATTTCCTCCGGAGTCACCTAGTGCAG,52200 fluorescence intensity (a.u.)
16,CACCCATCTCCTTGCCGGCCTCTCCACCCCGCCTCTTTCGCGGAGTCACCTAGTGCAG,19000 fluorescence intensity (a.u.)
17,GCAATCTCATGATTCATGCAGCTTTGTAGCAATGTGTGCTCGGAGTCACCTAGTGCAG,3140 fluorescence intensity (a.u.)
18,ACCAACGGCCCGAGTCCGACACACGTCTCACGCACGAGCACGGAGTCACCTAGTGCAG,3910 fluorescence intensity (a.u.)
19,GTCCCTCCGCCGGCATCAGCTCAACGCCGCCGTCCTCCTCCGGAGTCACCTAGTGCAG,3370 fluorescence intensity (a.u.)
20,TGGTAACTAAACTGCCATGTCAGGGACAGATCGACCAGTGCGGAGTCACCTAGTGCAG,5160 fluorescence intensity (a.u.)
21,CCGATCTCCACCACCACCACCACCACGCGGGCGCGCGCACCGGAGTCACCTAGTGCAG,4580 fluorescence intensity (a.u.)
22,TCTTCAAACTTCCAACTTTTCCATCACATCAAAACTTTCCCGGAGTCACCTAGTGCAG,3340 fluorescence intensity (a.u.)
23,GGCTGCTCATTGTCGTCTCATCTGGGCTTTTCAATGGGCTCGGAGTCACCTAGTGCAG,53700 fluorescence intensity (a.u.)
24,CCAATTCACTCCACCATACTGTTGGCACCTATGATAGAACCGGAGTCACCTAGTGCAG,3430 fluorescence intensity (a.u.)
25,CAGACAGACACAGAGAGATCGATATCAACATGCTTTAGTCCGGAGTCACCTAGTGCAG,3710 fluorescence intensity (a.u.)
26,CTTCCACTGACATGACACCAAGAGACCACTTTCTTTAATTCGGAGTCACCTAGTGCAG,3250 fluorescence intensity (a.u.)
27,TATAGAATTTTCTCTTAAAATACTTATCCGATTTATGATCCGGAGTCACCTAGTGCAG,54100 fluorescence intensity (a.u.)

row,Sequence,binding signal
1,TGTGTTCTCAATTTTGCGTGTTCTCAATGACACGTGAACACGGAGTCACCTAGTGCAG,5630 fluorescence intensity (a.u.)
2,AGGATTTCATGTGTTTTGGTTAACATATTCATGTGTGTCTCGGAGTCACCTAGTGCAG,3500 fluorescence intensity (a.u.)
3,GAGCCACGGTGGAAGGGTATAATCGTAATTTCGCGTATGGCGGAGTCACCTAGTGCAG,3370 fluorescence intensity (a.u.)
4,ATTTAATAAAACTTATTTGGTGTTGTAAATGTTGCTAAATCGGAGTCACCTAGTGCAG,26700 fluorescence intensity (a.u.)
5,AGTGCATGCGTGTGCGCCTGCCTGCTTACTTCCATCTCGACGGAGTCACCTAGTGCAG,7880 fluorescence intensity (a.u.)
6,TTGCATCAGGCCCTCTTCAATGATTTAAACAAACAATGGACGGAGTCACCTAGTGCAG,52300 fluorescence intensity (a.u.)
7,CTTGTCTAGTCCAGGACAACTGGGATGATTGAGCACCAGTCGGAGTCACCTAGTGCAG,3170 fluorescence intensity (a.u.)
8,TATGAAACCTGAAAACAACTTAACACGGGTGTCCTTCGTCCGGAGTCACCTAGTGCAG,17500 fluorescence intensity (a.u.)
9,TCCAGTTGTGCGTGGAGATGTTGGTGAAGAGCTTCCGCTGCGGAGTCACCTAGTGCAG,4270 fluorescence intensity (a.u.)
10,AATCTATGCATATATATATATATATATATGTCTAGATTCACGGAGTCACCTAGTGCAG,3240 fluorescence intensity (a.u.)
11,TTGAGATATAATTGCTACGTAAGTGCCACGTCAATGCCACCGGAGTCACCTAGTGCAG,21400 fluorescence intensity (a.u.)
12,TAGAGAAAGCAAAGCACATACATAGGCTAATTCTCCTTTACGGAGTCACCTAGTGCAG,39200 fluorescence intensity (a.u.)
13,AGAAGAGGGAGACAGAGGATAGAGAGAAGAGGGCACTTCACGGAGTCACCTAGTGCAG,11900 fluorescence intensity (a.u.)
14,TTTGCGAACGTAATTCCATTAATTAAACACACGTCTATATCGGAGTCACCTAGTGCAG,3220 fluorescence intensity (a.u.)
15,ACTATTTCTCCAGATAGTAGTAGTAACTCTTACGTCATGGCGGAGTCACCTAGTGCAG,4910 fluorescence intensity (a.u.)
16,AGAGAGCAGTGGAGTGCTGTCAGCCGTTGGATGGCCATCCCGGAGTCACCTAGTGCAG,3400 fluorescence intensity (a.u.)
17,TCGATTCCAGCTGTGGCACCCATAGAGAAATGAGCCCGTCCGGAGTCACCTAGTGCAG,56300 fluorescence intensity (a.u.)
18,TTTCACCCGGGACTAAAGATCGCTATCTTTAGTCCCGGATCGGAGTCACCTAGTGCAG,52600 fluorescence intensity (a.u.)
19,TACTTTCAACTCTAACTTGAAAACTTTCAACTTTGACTTGCGGAGTCACCTAGTGCAG,3860 fluorescence intensity (a.u.)
20,ACGCAGTCACGCAGACCACAGGGCGATGCAGCGGACCGACCGGAGTCACCTAGTGCAG,40900 fluorescence intensity (a.u.)
21,AAAGATCAGAGAGACTACTAATCCGGTTTATTTACTGGCACGGAGTCACCTAGTGCAG,44100 fluorescence intensity (a.u.)
22,CCATATCATATTACTCCTACATGTGTACTACATTTATATTCGGAGTCACCTAGTGCAG,3720 fluorescence intensity (a.u.)
23,CGCTCCTCGCCGCCTTGAACCTCACAGCGAAACCTGATCACGGAGTCACCTAGTGCAG,3270 fluorescence intensity (a.u.)
24,GGGCTTCGTCCCCATCATCTCCTGCCACCTCAAACACCTGCGGAGTCACCTAGTGCAG,3520 fluorescence intensity (a.u.)
25,TTCAAGTCCAACCTCGGCCACATGCTCCGCCTCCGCCTCGCGGAGTCACCTAGTGCAG,3780 fluorescence intensity (a.u.)
26,TTTTAATTCAAATGCCACCTAAGCGCCACGTCAACCCTATCGGAGTCACCTAGTGCAG,23500 fluorescence intensity (a.u.)
27,CGGCGAGGCGAACTCAACGGGTACGCAAAGCGAAGAGGAGCGGAGTCACCTAGTGCAG,45600 fluorescence intensity (a.u.)
